17 compounds from PubChem BioAssay (NCATS) can be followed below.

Test [1] can be described thus: Quantitative High-Throughput drug screen in 47 multiple myeloma cell lines against the NCATS MIPE library collection: KMS12PE_JCRB cell viability assay (AID 1918972). Further: nearly all actives have a fitted effect of over 30% in size. In a few lines: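 qHTS of the MIPE 4.0 collection: 500 myeloma cells/well, 48 h drug exposure at 37C in 5% CO2, then CellTiter-Glo for 5 min at room temperature before luminescence reading.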
Test [2] in a line: Quantitative High-Throughput drug screen in 47 multiple myeloma cell lines against the NCATS MIPE library collection: KMS20_JCRB cell viability assay (AID 1918973). Further: nearly all actives have a fitted effect of over 45% in size. The procedure, abridged: (§1)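 Myeloma cells (500 per well) were exposed to MIPE 4.0 compounds by pin transfer and incubated 48 hours at 37C, 5% CO2. Viability was read as ATP by CellTiter-Glo luminescence, normalised to DMSO (100%) and media-only (0%) wells.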

Test [3] can be described thus: Quantitative High-Throughput drug screen in 47 multiple myeloma cell lines against the NCATS MIPE library collection: KMS21BM_JCRB cell viability assay (AID 1918974). As to conditions: ATP luminescence, 48 h; viability: at 45.8 µM (top of the series). The procedure, abridged:
as §1

Test [4] is described as follows: Quantitative High-Throughput drug screen in 47 multiple myeloma cell lines against the NCATS MIPE library collection: KMS26_JCRB cell viability assay (AID 1918975). Further: nearly all actives have a fitted effect of over 45% in size. The procedure, abridged: as §1
Test [5] can be described thus: Quantitative High-Throughput drug screen in 47 multiple myeloma cell lines against the NCATS MIPE library collection: MMM1_PLB cell viability assay (AID 1918976). Further: nearly all actives have a fitted effect of over 35% in size. The procedure, abridged: (§2)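 Viability after 48 h drug exposure was measured as ATP-dependent luminescence. Cells, 500 per well, sat at 37 °C under 5% CO2; DMSO wells set 100%, media-only wells 0%.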
Test [6] is described as follows: Quantitative High-Throughput drug screen in 47 multiple myeloma cell lines against the NCATS MIPE library collection: MOLP8_DSMZ cell viability assay (AID 1918977). Further: nearly all actives have a fitted effect of over 45% in size. The procedure, abridged:
as §2

Test [7] can be described thus: Quantitative High-Throughput drug screen in 47 multiple myeloma cell lines against the NCATS MIPE library collection: MM1S_ATCC cell viability assay (AID 1918980). Further: nearly all actives have a fitted effect of over 45% in size. In a few lines: as §2
Test [8] in a line: Quantitative High-Throughput drug screen in 47 multiple myeloma cell lines against the NCATS MIPE library collection: KMS12BM_JCRB cell viability assay (AID 1918971). Further: nearly all actives have a fitted effect of over 35% in size. The procedure, abridged:
as §1

A short description of test [9]: Quantitative High-Throughput drug screen in 47 multiple myeloma cell lines against the NCATS MIPE library collection: NCIH929_DSMZ cell viability assay (AID 1918978). Further: nearly all actives have a fitted effect of over 35% in size. In a few lines: as §2
The nature of test [10]: Quantitative High-Throughput drug screen in 47 multiple myeloma cell lines against the NCATS MIPE library collection: OCIMY1_PLB cell viability assay (AID 1918979). Further: nearly all actives have a fitted effect of over 35% in size. The procedure, abridged: as §2

Records with an inconclusive call do not appear. Active and inactive are the calls of the source. The call rests on the fitted dose curve; in most records, active means well fitted curve in the direction sought with a large enough effect; inconclusive means small, poorly fitted or top-dose-only effect, or another doubt; inactive means no such curve, though single readings can be large; an effect the other way counts as inactive or inconclusive.
Potency means the concentration at half of the fitted maximal effect.

`Cc1c(C(=O)Nc2cccc(C(F)(F)F)c2)cc(-c2ccccc2)n1CCCN1CCOCC1`: the Potency in test [1] was 10.5 µM (active); in [2], 16.6 µM (active); in test [3] it was 18.7 µM (active); in test [4] it was 11.8 µM (active); in test [5] it was 20.9 µM (active); in test [6] it was 20.9 µM (active). For the same compound, the Potency in [7] was 20.9 µM (active).

With `C#CC1(O)CCC2C3CCC4=CC(=O)CCC4(C)C3CCC21C` (stereo not drawn), the values for the Potency in test [8] and in test [5] were 4.18 µM (active) and 9.35 µM (active), respectively. For the same compound, the Potency entry in [1], in test [2], in test [9], in test [10] and in [7] was “inactive” in each case.

With `COc1cccc2c1[C@]13CCN(CC4CC4)[C@H](C2)[C@]1(OC)CCC(=O)C3`, the Potency entry in [8], in test [1], in test [4], in [6], in test [9] and in test [10] was “inactive” in each case. Also, the Potency entry in test [7] is “inactive”.

With `Cc1nc(-c2ccc(-c3ccc(C(=O)N4CCc5cc6c(cc54)C4(CCN(C)CC4)CO6)cc3)c(C)c2)no1`, the Potency result in test [8], in test [2], in test [9] and in [7] was “inactive” in each case.

With `C=C[C@@H]1CN2CCC1C[C@H]2[C@H](O)c1ccnc2ccccc12` (stereo partly drawn), the Potency was 23.5 µM (active) in [8]; 6.62 µM (active) in [1]; 7.43 µM (active) in test [5]; 14.8 µM (active) in test [9]; 18.7 µM (active) in test [7]. The Potency entry in [4] and in test [10] was “inactive” throughout.

On to `CC(C)[C@]12O[C@@H]1[C@@H]1O[C@]13[C@]1(O[C@H]1C[C@@H]1C4=C(CC[C@@]13C)C(=O)OC4)[C@H]2O`, for which the Potency result in [8], in test [1], in test [2], in [3], in test [4] and in test [5] was “inactive” throughout. Further, the Potency entry in [6], in test [9], in test [10] and in test [7] was “inactive” each time.

Take `O=c1[nH]c2ccccc2n1C1CCN(Cc2ccc(-c3[nH]c4cc5ncnc5cc4nc3-c3ccccc3)cc2)CC1`: the Potency is 20.9 µM (active) in [8]; 10.5 µM (active) in test [1]; 2.35 µM (active) in test [2]; 16.6 µM (active) in test [3]; 23.5 µM (active) in test [4]; 14.8 µM (active) in test [5]. Also, the values for the Potency in test [9], in test [10] and in [7] were 0.662 µM (active), 18.7 µM (active) and 18.7 µM (active), respectively.

In the case of `CCNC(=O)CC1N=C(c2ccc(Cl)cc2)c2cc(OC)ccc2-n2c(C)nnc21` (stereo not drawn), the Potency in [8] was 16.6 µM (active); in test [1], 13.2 µM (active); in [3] it was 5.9 µM (active); in [4] it was 5.9 µM (active); in [5], 16.6 µM (active); in [9], 10.5 µM (active). For the same compound, the Potency in test [10] is 18.7 µM (active); in test [7], 11.8 µM (active).

On to `O=c1[nH]c2ccc(Cl)cc2c(N[C@@H]2CN3CCC2CC3)c1-c1nc2ccccc2[nH]1`, for which the Potency was 0.0833 µM (active) in test [1]; 0.166 µM (active) in [2]; 0.0264 µM (active) in [3]; 2.64 µM (active) in test [4]; 6.62 µM (active) in [5]; 0.743 µM (active) in test [6]. In addition, the Potency is 0.148 µM (active) in test [9], 4.69 µM (active) in test [10] and 0.0743 µM (active) in [7].

Take `NC1CC1c1ccccc1` (stereo not drawn): the Potency entry in test [8], in test [1], in test [2], in [4], in test [6] and in test [9] was “inactive” each time. Also, the Potency entry in [10] and in test [7] was “inactive” in each case.

Regarding `Cc1ccccc1-n1c(Cn2ncc3c(N)ncnc32)nc2cccc(C)c2c1=O`, the Potency is 7.43 µM (active) in test [8]; 0.148 µM (active) in test [1]; 0.132 µM (active) in [2]; 0.332 µM (active) in [9]; 0.118 µM (active) in [7]. For the same compound, the Potency result in test [5] is “inactive”.

With `CCc1c(C(=O)C(N)=O)c2c(OCC(=O)O)cccc2n1Cc1ccccc1`, the Potency result in test [8], in test [1], in test [2], in test [4], in test [9] and in [10] was “inactive” throughout. Further, in test [7], the Potency entry is “inactive”.

For `CCOC(=O)c1cncn1[C@H](C)c1ccccc1`, the values for the Potency in test [8] and in [5] were 5.26 µM (active) and 7.43 µM (active), respectively. Also, the Potency entry in [4], in [9] and in test [10] was “inactive” in each case.

Turning to `Cc1ccccc1-n1c(Cn2cnc3c(N)ncnc32)nc2cccc(C)c2c1=O`, the Potency is 0.264 µM (active) in test [1]; 0.296 µM (active) in test [2]; 0.235 µM (active) in [3]; 2.96 µM (active) in test [4]; 0.166 µM (active) in [5]; 0.0743 µM (active) in [6]. For the same compound, the Potency in test [9] was 0.0418 µM (active); in test [7], 0.526 µM (active).

For `O=C(N[C@H]1CN2CCC1CC2)c1ccc(Cl)cc1`, the Potency result in [8] and in test [4] was “inactive” each time. The Potency in [3] was 37.2 µM (active); in [7], 2.96 µM (active).

On to `C[C@H]1CCCC=CC2C[C@H](O)C[C@@H]2[C@H](O)C=CC(=O)O1` (stereo partly drawn), for which the Potency result in [8], in test [2], in [4], in test [6], in [9] and in [10] was “inactive” throughout. For the same compound, in [7], the Potency entry is “inactive”.

Take `CC(C)(C)[C@]1(O)C[C@@H]2OC(=O)C[C@@]23C(=O)O[C@@H]2OC(=O)[C@H](O)C213` (stereo partly drawn): the Potency result in test [8], in test [6], in test [9], in test [10] and in test [7] was “inactive” each time.
